Screening data deposited in PubChem by National Center for Advancing Translational Sciences (NCATS).
RORg inh – ROR gamma (mouse) transcription inhibition; P51450; Drosophila S2 Gal4-RORgamma UAS-luciferase reporter, 20 h; Potency, µM (highest dose often 53.6 µM), without a hit: at the highest dose activity change, negative = inhibition, actives largely listed as inhibitors; hit rate 5.4% among 310,000; also: % is scaled to controls: 0 for no effect and ±100 for the full control effect; nearly all actives have a fitted effect of over 60% in size
Target sequence (P51450 whole entry, looked up, the tested form may be a part): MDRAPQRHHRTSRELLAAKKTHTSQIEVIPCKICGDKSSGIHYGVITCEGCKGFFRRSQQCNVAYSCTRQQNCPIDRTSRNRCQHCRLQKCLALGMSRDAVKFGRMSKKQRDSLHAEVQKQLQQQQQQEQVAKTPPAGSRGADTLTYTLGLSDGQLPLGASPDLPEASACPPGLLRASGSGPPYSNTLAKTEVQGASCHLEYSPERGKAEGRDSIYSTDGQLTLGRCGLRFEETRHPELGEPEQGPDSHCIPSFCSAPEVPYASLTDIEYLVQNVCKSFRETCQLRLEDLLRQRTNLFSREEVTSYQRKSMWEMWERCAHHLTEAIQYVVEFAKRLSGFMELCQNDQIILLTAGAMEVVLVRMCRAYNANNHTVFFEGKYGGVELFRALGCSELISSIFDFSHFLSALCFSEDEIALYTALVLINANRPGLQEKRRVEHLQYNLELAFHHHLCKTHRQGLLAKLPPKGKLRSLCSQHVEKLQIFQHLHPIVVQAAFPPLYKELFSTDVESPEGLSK
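Schneider cells (Drosophila), stable Gal4 DBD–ROR gamma + UAS-luc; 1 hr cmpd preincubation; Cu2+ induction 700 uM final; 20 hr ambient; luminescence.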
Mito fusion act – blocks mitochondrial division or promotes mitochondrial fusion | Potency, µM (top dose mostly 46.1 µM), inactives show top-dose growth rescue (activation), hits mostly activators | AID 485298 | hit rate 0.23% among 320,000 | S. cerevisiae fusion-defective mutant growth rescue, CellTiterGlo 48 h; also: % of control where 0% means no effect; nearly all actives have a fitted effect of over 45% in size
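S. cerevisiae fusion-defective temperature-sensitive mutants (e.g. fzo1-1, mgm1-5) grown 48 h at 37C in YPEG (ethanol/glycerol non-fermentable) medium with 23 nl compound per well; growth rescue read as CellTiterGlo luminescence.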
Integrin act MD – activators of alpha7 integrin expression for muscular dystrophy. alpha7betagal myoblasts, beta-gal FDG fluorescence, 48 h. hit rate 0.064% among 350,000. Potency, µM (top dose mostly 38.3 µM), inactives show at the highest dose activation, hits mostly activators;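 also: 100% = response of the positive control SU9516; nearly all actives have a fitted effect of over 60% in size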
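alpha7betagal+/- myoblasts (passage 13, 250/well) treated 48 h at 37C with compounds at 1:260 dilution of DMSO stock. Lysed, then beta-galactosidase activity read as FDG fluorescence (ex 480/em 540) after 30 min, with pre-read for autofluorescence.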
uPA generation – inhibitors of cell surface uPA generation. cell surface uPA generation assay, qHTS. Potency, µM (titrated, usually from 38.3 µM), without a hit: at the top dose activity change, negative = inhibition, most hits filed as inhibitors. hit rate 0.31% among 330,000; active = well fitted inhibition curve with a large enough effect; inconclusive = small, poorly fitted or top-dose-only effect; inactive = no such curve, though single readings can be large or run the other way; tested in mouse RAW 264.7 cells; also: % is scaled to controls: 0 for no effect and ±100 for the full control effect; nearly all actives have a fitted effect of over 55% in size
VP16 counter – inhibits Gal4-VP16 luciferase reporter, ROR gamma counter-screen; Drosophila S2 Gal4-VP16 UAS-luciferase, luminescence, 20 h; Potency, µM (doses to about 53.6 µM), without a hit: at the highest dose activity, negative = inhibition, hits mostly inhibitors; hit rate 3.5% among 310,000; AID 2546;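 also: Gal4-VP16 expression switched on by copper sulfate through the metallothionein promoter; % is scaled to controls: 0 for no effect and ±100 for the full control effect; nearly all actives have a fitted effect of over 50% in size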
BCR signal inh – chronic active BCR signaling inhibition | ABC-DLBCL IkBa-CBG/CBR reporter, luminescence ratio, 4 h | Potency, µM (top dose mostly 46.1 µM), for inactives: at the top dose activity change, negative = inhibition, hits mostly inhibitors | hit rate 0.05% among 340,000 | AID 493014; active = well fitted inhibition curve with a large enough effect in the signal ratio, with a control signal flat, not every such curve was filed as active; inconclusive = small, poorly fitted or top-dose-only effect, or effect the other way, or a change in a side signal; the % refers to the signal ratio;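 also: plate controls were basal doxycycline-induced cells for no effect and cells given 10 µM MG132 for full effect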
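Doxycycline induced both beetle luciferases in TMD8 lymphoma cells; IKK-driven degradation limits the IkappaBalpha-fused green signal, while red luminescence normalises for cell number and nonspecific effects. Compounds tested up to 46 uM, 4 hrs.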
* hit, by the source's call; ? = inconclusive; / = not tested or not shown; [ ] = dose if it differs, or a comment. Hits are enriched below; roughly 5.5% of the tested compounds scored in any of these assays. Unless noted, calls follow the shape of the dose curve; as a rule, active = well fitted curve in the direction sought with a large enough effect; inconclusive = small, poorly fitted or top-dose-only effect, or another doubt; inactive = no such curve, though single readings can be large; an effect the other way counts as inactive or inconclusive. Potency is read from the fitted curve at half-maximal effect.

SMILES | RORg inh | Mito fusion act | Integrin act MD | uPA generation | VP16 counter | BCR signal inh
C=CCn1c(Cc2nc3ccccc3[nH]2)n[nH]c1=S | -9%[0.365 µM] | 0% | -20%[7.66 µM] | / | / | -1%
Cc1csc(SCC(=O)c2c(N)n(CC(C)C)c(=O)n(C)c2=O)n1 | 9% | 2% | -19% | / | 3% | 14%
CC(C)(C)c1cc(-c2n[nH]c(=S)n2-c2ccc(Cl)cc2)n[nH]1 | 7.1µM* | 4% | -9% | -5% | -17% | 3%
O=C(/C=C/c1cccs1)Nc1nc(-c2ccccc2)cs1 | ? | 24% | -3%[7.66 µM] | / | 0% | ?
Cc1ccc(OCC(=O)Nc2ccncc2)cc1C | / | / | 11% | / | / | /
CCN(CC(=O)NCc1cccs1)C(=O)c1cccc(S(=O)(=O)Nc2ccc(OC)cc2)c1 | / | 2% | 1% | 15% | / | -9%
O=c1cc(-c2ccccc2)cc(-c2ccccc2)n1O | / | 6% | -27% | ? | / | ?
O=C1c2ccccc2NC(c2ccc(Cl)cc2Cl)N1O (centres undefined) | 3.5µM* | 3% | -37% | -14% | 10µM* | -3%
C=CCc1cccc(/C=N/NC(=O)c2ccccc2OC)c1O | 0.5µM* | 28% | -40% | ? | 1.3µM* | ?
O=C(N/N=C/C=C\c1ccccc1[N+](=O)[O-])c1cc(-c2ccc3ccccc3c2)n[nH]1 | 3.2µM* | -1% | -67% | 1% | 4.5µM* | ?
CNC(=S)N1CCN(c2nc(-c3ccc(F)cc3)cs2)CC1 | / | -1% | -5% | 14% | / | 7%
COc1cc(C(=O)NCc2ccc3c(c2)CCN3C(=O)c2ccc(Cl)cc2)cc(OC)c1OC | / | / | / | / | / | 24%
CC(C)C[C@H]1CNC(=S)N1CC1CCN(CC2CCCC2)CC1 | / | / | 3% | -5% | / | /
O=C(COC(=O)c1ccc(O)cc1O)c1ccc2c(c1)OCO2 | 7.1µM* | 0% | -5% | -28% | ? | 0%
Cc1ccc(S(=O)(=O)NC(=O)NC2CCCCCCC2)cc1 | 2% | / | / | / | -9% | /
O=C(O)c1cc2ccccc2c2cc(Br)ccc12 | -3% | 11µM* | 9% | -11% | -5% | 6%
Cc1cnc(NC(=O)COc2ccccc2Cl)s1 | 7.1µM* | 10% | 7% | / | 7.9µM* | 9%
CCc1ccc(-c2cn(C3CCCCC3)c(=S)[nH]2)cc1 | 0.71µM* | -2% | -11% | -17% | ? | -22%
Oc1cccc(/C=C/c2ccc3cccc(O)c3n2)c1 | -108% | 25% | -27% | 4% | 5µM* | ?
Cc1ccc(/C=N/NC(=O)c2ccccn2)s1 | ? | -2% | 0% | -5% | 22µM* | ?
CC(=O)OC[C@@H]1O[C@@H](O/N=C2/C[C@@H](O)[C@@H](O)[C@@H]3[C@@H]4C(=O)N(C5CCCCC5)C(=O)[C@H]4CC[C@@H]23)[C@H](OC(C)=O)[C@H](OC(C)=O)[C@@H]1OC(C)=O | 0%[10 µM] | / | / | / | 1%[10 µM] | /
COc1ccc(/C=C/c2ccc3cccc(O)c3n2)cc1Br | 2µM* | 8% | -46% | -17% | 3.2µM* | ?
Cc1cc2nc(C3CCCN(C(=S)Nc4ccccc4)C3)[nH]c2cc1C (centres undefined) | 13µM* | -2% | 4% | -5% | ? | ?
O=C(CN1CCN(Cc2ccccc2Cl)CC1)N/N=C/C=C\c1ccccc1[N+](=O)[O-] | -45% | -8% | -11% | 10% | 0.16µM* | -5%
COc1ccc([N+](=O)[O-])cc1NC(=O)C(C)OC(=O)c1cccnc1 (centres undefined) | ? | 25% | 10% | 20% | -6% | 0%
SMILES | RORg inh | Mito fusion act | Integrin act MD | uPA generation | VP16 counter | BCR signal inh
COc1ccc(C(=O)NCC(=O)N/N=C/c2ccc(C)o2)cc1OC | 13% | 1% | -22% | 10% | -6% | 1%
CC(C)(C)NNC(=S)Nc1cccc(C(F)(F)F)c1 | 1µM* | -5% | -16% | 1% | 3.2µM* | 7.9µM*
CCCCn1c(N)c(N(CCOC)C(=O)CCN2C(=O)C3CC=CCC3C2=O)c(=O)[nH]c1=O (centres undefined) | / | / | 35% | 1% | / | /
CCCCCc1cc(O)c2c(C)cc(=O)oc2c1 | 3.2µM* | 14% | -59% | 2% | 11µM* | ?
O=C(NC(=S)N1CCN(c2ccc(O)cc2)CC1)c1cccs1 | 3.5µM* | 1% | 15% | ? | 2.8µM* | -6%
Cc1nnc2n(-c3ccccc3)c(=O)c3c4c(sc3n12)COC(C(C)C)C4 (centres undefined) | 18% | -3% | -17% | 7% | -4% | 0%
O=C(O)c1cccc2c1/C(=N/Nc1ccc([N+](=O)[O-])cc1[N+](=O)[O-])c1ccccc1-2 | -26% | 7% | 13% | 18% | 0% | 7%
Cc1onc(-c2c(F)cccc2Cl)c1C(=O)NC(=S)NC1CCSC1=O (centres undefined) | 7.1µM* | 4% | 14% | 4% | 7.1µM* | -1%
O=C(CCCCCNC(=O)c1ccccc1)N/N=C/c1ccccc1O | 6.3µM* | -1% | -23% | -6% | 20µM* | ?
Cc1cc(C(=O)NN)c2cc(Br)ccc2n1 | 2% | 7% | -6% | -16% | -10% | ?
O=C(N/N=C/c1ccc([N+](=O)[O-])o1)c1ccc(O)cc1 | 11µM* | -4% | / | 7.1µM* | 13µM* | ?
O=C(c1cccc(F)c1)N1CCC2(CCCN(C(c3ccccc3)c3ccccc3)C2)CC1 | 50% | / | / | / | -7% | /
C/C(=N\NC(=O)c1ccc(Cl)cc1)c1ccccn1 | 0.028µM* | -15% | -42% | -9% | ? | ?
Cc1ccc2nc(Cl)c(/C=N/Nc3ccc(C(=O)O)cc3)cc2c1 | 3.2µM* | 2% | 34% | 4µM* | 7.1µM* | ?
CN(C)C(=O)c1ccc(-c2nc(N3CCOCC3)c3ccccc3n2)cc1 | 17% | / | / | / | -17% | /
O=C(O)c1ccc2c(c1)C(=O)N([C@H](Cc1ccc(Cl)cc1)C(=O)O)C2=O | -22% | -3% | / | / | 2% | -10%
CCC(=O)NC(c1ccc(C)cc1)c1cc([N+](=O)[O-])c2cccnc2c1O (centres undefined) | 2.5µM* | 8% | 19% | -15% | 2.8µM* | 8%
CCn1cc(/C=C/C(=O)c2ccc(O)cc2)c(C)n1 | 2.2µM* | -10% | ? | / | 4µM* | ?
Cc1ccc(CNC(=O)c2cc3c(=O)n4ccccc4nc3n(Cc3ccco3)c2=N)cc1 | 3.2µM* | 1% | -5% | 0% | 2.8µM* | ?
CN(C)c1cccc(C(=O)OCc2cc(=O)oc3cc(O)ccc23)c1 | 8.9µM* | 15% | 19% | -1% | ? | -22%
